According to PubChem BioAssay AID687001 (Broad Institute, 2013):
Results with a measured potency or affinity are listed apart. Calls of active or inactive are those of the source.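 How the source made its calls: active means signal-lowering compounds whose fitted half-maximal concentration is at or below twice the top tested dose in every run; inconclusive means runs disagree, flat 30 to 70% inhibition, or poor curve fit; inactive means the rest.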

These molecules were tested against Protein S100-A4 (Homo sapiens) (UniProt P26447) (assay: S100A4-myosin IIA binding inhibitor potency, dose response, biochemical, fluorescence polarization, cherry-picked hits (AID 687001)). Conditions: FP, S100A4/TAMRA-myosin IIA peptide binding; series mostly up to 11 µM.
Protein S100-A4 (Homo sapiens), sequence (P26447 whole entry, looked up): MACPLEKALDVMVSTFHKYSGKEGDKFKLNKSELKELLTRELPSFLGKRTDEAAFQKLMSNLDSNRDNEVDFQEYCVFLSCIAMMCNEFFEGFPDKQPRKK

outcome, inactive:
Cc1ccc(NC(=O)CCCCCN2C(=O)[C@@H]3Cc4ccccc4CN3C2=O)cc1
C[C@@H]1CN([C@H](C)CO)C(=O)c2cccc(NC(=O)c3ccncc3)c2O[C@@H]1CN(C)C
Cc1ccc(C(=O)C2=C(O)C(=O)N(Cc3cccnc3)C2c2cccc([N+](=O)[O-])c2)o1 (centres undefined)
CCCCCC(=O)Nc1ncc2c(n1)CC(c1cccs1)CC2=O (centres undefined)
Cc1ccc(C(=O)N2CCN(c3ccc([N+](=O)[O-])c(N4CCOCC4)c3)CC2)cc1
CO[C@@H]1CN(C)C(=O)c2ccc(NC(=O)c3ccc(F)cc3)cc2OC[C@H](C)N(C(=O)CC2CC2)C[C@H]1C
C[C@@H]1CCCCO[C@@H](CN(C)C(=O)Nc2cccc3ccccc23)[C@H](C)CN([C@@H](C)CO)C(=O)c2cc(NC(=O)C3CCCCC3)ccc2O1
Cc1nc(Nc2cccc(O)c2)c2oc3ccccc3c2n1
COc1ccc(NC(=O)N(C)C[C@@H]2OCCCC[C@@H](C)Oc3ccc(NS(=O)(=O)c4ccc(Cl)cc4)cc3C(=O)N([C@H](C)CO)C[C@@H]2C)cc1
Cc1cccn2c(=O)c3cc(C(=O)NC4CCCCCC4)sc3nc12
CCCCCC(=O)Nc1cc(S(=O)(=O)N2CCOCC2)ccc1N1CCCCC1
CN(CC(=O)NCC(=O)Nc1ccc(F)cc1)CC(=O)Nc1ccc(Cl)c(C(F)(F)F)c1
CCOc1cc(/C=C2\CCCc3c2nc2ccccc2c3C(=O)O)ccc1OC
CCOC(=O)Cc1csc(NC(=O)c2c(-c3ccccc3)noc2C)n1
O=C(CSc1n[nH]c(-c2ccc(Br)cc2)n1)NC1CCCC1
C[C@@H]1CCCCO[C@H](CN(C)S(=O)(=O)c2ccc(Cl)cc2)[C@@H](C)CN([C@@H](C)CO)C(=O)c2cc(NS(=O)(=O)c3ccc(F)cc3)ccc2O1
Cc1cc2nnc(SCC(=O)NCC(c3ccccc3)N(C)C)n2c2ccccc12 (centres undefined)
Cc1ccc2c(c1)C(c1ccccc1)N(C(=O)c1ccccc1[N+](=O)[O-])CC(=O)N2 (centres undefined)
O=C(CN1C(=O)NC2(CCCCCCC2)C1=O)Nc1c(Cl)cccc1Cl
CCc1nn2c(=O)cc(COc3ccc(NC(=O)c4ccco4)cc3)nc2s1
Cc1csc(=O)n1CC(=O)OCc1nnc(-c2ccc(Cl)cc2)o1
O=C(COC(=O)C12CC3CC(CC(Br)(C3)C1)C2)Nc1c(F)cccc1F
CCCc1cc(=O)[nH]c(SCC(=O)N2CCc3ccccc32)n1
Cc1ccc(CNC(=O)c2[nH]c(C(F)(F)F)nc2-c2ccccc2)cc1
O=S(=O)(c1ccc(F)cc1)N1C[C@H]2[C@@H](c3ccccc31)[C@H](CO)N2Cc1ccccc1Cl
CCOC(=O)N1CCN(Cc2nc3cc([N+](=O)[O-])ccc3n2C)CC1
CSCCC(NC(=O)c1ccccc1Cl)C(=O)NCC(c1cccs1)N(C)C (centres undefined)
COC(=O)c1ccc2c(=O)n(CCN3CCOCC3)c(SCC(=O)Nc3ccccc3Cl)nc2c1
COc1cccc(-c2ccc3c(c2)[C@H]2[C@H](CCN2C(=O)c2ccc4c(c2)OCO4)[C@H](CO)N3C)c1
COc1cccc(-c2ccc([C@H]3[C@H](CO)N4CCCCN(CC5CC5)C[C@@H]34)cc2)c1
O=C(c1cc2c(s1)-c1ccccc1S(=O)(=O)C2)N1CCN(Cc2ccccc2)CC1
COc1ccccc1C(=O)NC(=O)COC(=O)c1ncc(Cl)c(Cl)c1Cl
NC(=O)c1cc(S(=O)(=O)Nc2cccc(Cl)c2)cs1
O=C(/C=C/c1cc(Br)ccc1F)OCC(=O)N1CCOCC1
COc1ccc(NC(=O)Nc2ccc3c(c2)CC(=O)N([C@@H](C)CO)C[C@@H](C)[C@H](CN(C)Cc2ccccc2)O3)cc1
Cn1nc(C(F)(F)F)c(-c2ccc(Br)cc2)c1NC(=O)C1CCC1C(=O)O (centres undefined)
COC(=O)c1ccc(Oc2nc(SC)nc(N(C)C)n2)cc1
C[C@@H]1CN([C@H](C)CO)C(=O)c2cccc(NC(=O)C3CCCCC3)c2O[C@@H]1CN(C)Cc1ccc(Oc2ccccc2)cc1
COC(=O)C[C@H]1CC[C@@H](NC(=O)Nc2cccc(OC)c2)[C@@H](CO)O1
